Reference: ChEMBL document CHEMBL3988442, “University of Dundee, Small-Polar-MMV Screening Library” (2021)
About 25 (0.04%) of roughly 68,000 compounds showed an effect of 50% or more. For the sample, strong results were picked, then their nearest neighbours and some compounds at random.

The molecules below were run against T1, Methionyl-tRNA synthetase, putative (Leishmania donovani (strain BPK282A1)) (UniProt E9BF75) (assay: Leishmania donovani Methionine tRNA synthetase (LdMetRS):v6. Primary screen assay).
T1 sequence (whole entry): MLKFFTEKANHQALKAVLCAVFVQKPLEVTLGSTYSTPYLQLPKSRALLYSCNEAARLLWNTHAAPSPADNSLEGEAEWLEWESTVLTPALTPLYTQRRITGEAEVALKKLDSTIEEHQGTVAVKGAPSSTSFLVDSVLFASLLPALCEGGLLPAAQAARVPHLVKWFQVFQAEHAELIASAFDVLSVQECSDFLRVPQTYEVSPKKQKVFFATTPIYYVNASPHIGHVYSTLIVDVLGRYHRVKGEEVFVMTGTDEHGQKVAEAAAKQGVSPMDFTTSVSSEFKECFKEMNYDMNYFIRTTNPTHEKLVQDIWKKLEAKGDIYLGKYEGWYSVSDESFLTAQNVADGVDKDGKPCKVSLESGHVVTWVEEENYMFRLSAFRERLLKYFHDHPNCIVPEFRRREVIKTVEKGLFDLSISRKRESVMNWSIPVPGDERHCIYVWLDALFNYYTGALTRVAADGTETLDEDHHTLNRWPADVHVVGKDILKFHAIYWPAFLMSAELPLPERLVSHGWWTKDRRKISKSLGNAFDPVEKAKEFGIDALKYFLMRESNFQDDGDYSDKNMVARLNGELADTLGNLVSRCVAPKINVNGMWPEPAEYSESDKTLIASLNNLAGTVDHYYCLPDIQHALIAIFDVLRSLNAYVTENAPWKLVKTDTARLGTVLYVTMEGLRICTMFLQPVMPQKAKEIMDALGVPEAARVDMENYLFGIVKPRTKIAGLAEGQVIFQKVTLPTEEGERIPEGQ
Format: functional
Set-up: conc 80 nM, time 150 minutes

Structure (SMILES) | inhibition [%]
CC1COc2ccccc2N1C(=O)c1cscn1 (stereo not given) | 12.4
CNc1cc(-c2ccccc2CN)c2cc[nH]c2n1 | 23.4
CCN1C[C@H]2[C@@H](C1)N(S(=O)(=O)c1ccccc1F)CC[C@H]2OC | 18.4
Cn1cc(CN2CC[C@H]3O[C@@H](C(=O)NC4CC4)CC[C@H]32)cn1 | 3.76
O=C(N[C@@H]1CN(Cc2cccs2)[C@@H]2CCCO[C@@H]21)c1cscn1 | 11.8
CS(=O)(=O)NC[C@H]1OC[C@H]2CN(Cc3ccsc3)CC[C@H]21 | 17.8
CCCN1C[C@H]2CC[C@@H]1CN(c1nnc(C(C)C)s1)C2 | 9.31
Cc1nc(CC(=O)N2c3ccccc3OCC2C)cs1 (stereo not given) | 6.21
CNC1CCN(C2CCN(c3ccc(-c4ccco4)cc3)CC2)CC1 | 21
CNc1cc(-c2ccc(COCCN)cc2)c2cc[nH]c2n1 | 33.4
Cc1oncc1C(=O)N1CC[C@H]2[C@@H]1CCC(=O)N2CC1CCOCC1 | 13.7
CCCN1CCN(Cc2cccc(OC)c2)[C@H]2CS(=O)(=O)C[C@H]21 | 12.4
Cc1ccc(S(=O)(=O)N2C[C@H]3C[C@H](NC(=O)c4ccn(C)n4)[C@H]3C2)cc1 | 11.3
O=C(NCC1CC1)[C@H]1CC[C@@H]2[C@@H](CCN2Cc2ccoc2)O1 | 10.8
Cc1ccoc1C(=O)N1CC[C@H]2C[C@H](c3nnc(C4CC4)o3)O[C@@H]2C1 | 15.5
Cc1noc([C@@]23CCO[C@@H]2CCN(C(=O)c2cc(C)c(C)s2)C3)n1 | 8.14
CC(C)CN1Cc2nc(N3CCC(O)CC3)ncc2C1=O | 7.08
NC(=O)c1ccc(OCC(=O)N2CCCC2c2ccc[nH]2)cc1 (stereo not given) | 15.5
CCCOc1cc(C)c2c(c1C)C[C@H]([C@H](C)C(=O)O)CC2 | 2.26
O=C(c1ccc[nH]1)N1C[C@H](OCc2cccnc2)[C@H]2COC[C@H]21 | 16.2

Structure (SMILES) | inhibition [%]
CC(C)c1nc(N2CCC(N3CCCC(O)C3)CC2)c2cnn(C)c2n1 (stereo not given) | 14.7
CCN1C(=O)[C@]2(CC[C@@H]3CN(S(=O)(=O)CC(C)C)C[C@@H]32)N=C1C | 16.2
CC(C)c1nc(N2CCC(N3CCSCC3)CC2)c2cnn(C)c2n1 | 12.3
CCCC(C)NC(=O)c1ccc(-c2ccco2)[nH]c1=O (stereo not given) | 9.58
CO[C@H]1C[C@@H]2CN(C(=O)c3cc4ccc(F)cc4[nH]3)C[C@@H]2C1 | 13.3
CO[C@@H]1CC[C@H]2[C@H]1OCCN2S(=O)(=O)c1cn(C)cn1 | 7.3
O=C(N1CCC(O)(C(F)(F)F)C1)C1(c2ccc(Cl)cc2)CC1 (stereo not given) | 8.1
CN1CCC(CO[C@H]2CN(C(=O)c3cccn3C)[C@@H]3COC[C@H]23)CC1 | 8.4
Cc1ccc(C(=O)N2C[C@@H](N3CCN(C)CC3)[C@H]3OCCC[C@H]32)cn1 | 14.1
Cc1cccc(C(=O)N2C[C@H]3CC[C@@H]2CN(S(=O)(=O)N(C)C)C3)n1 | 19.9
CCn1cnnc1CCNC(=O)CCNC(=O)c1ccccc1F | 17.3
O=C([C@@H]1COC[C@H]2CN(C3CCCCC3)C[C@H]21)N1CCOCC1 | 14.6
Cc1noc([C@@H]2C[C@H]3OCC[C@H]3N(Cc3sccc3C)C2)n1 | 10.5
COc1cc(N2CC[C@@H]3O[C@@H](C(=O)NCCN(C)C)C[C@@H]32)ncn1 | 4.66
Oc1ccc(N(CCc2ccccc2)CCn2cncn2)cc1 | 70
CSc1ncccc1C(=O)N1C[C@H]2CC[C@@H]1CN(C(=O)N(C)C)C2 | 16.9
O=C(c1cc(F)cc(Cl)c1)N1CCN(CCO)[C@@H]2CS(=O)(=O)C[C@@H]21 | 3.31
COC(=O)CNC(=O)c1cccc(C(=O)N(C)c2ccccc2)c1 | 95
Cc1noc([C@@H]2CC[C@@H]3[C@@H](CCN3S(=O)(=O)c3ccccc3)O2)n1 | 21.6
CC1CCN(c2ccc(C(=O)N3CCCC3c3nncn3C)cn2)CC1 (stereo not given) | 4.75

Structure (SMILES) | inhibition [%]
O=C1CC[C@H]2CN(c3ncccc3F)CC[C@H]2N1CCc1ccccc1 | -0.347
COc1cc(CN2CCCC[C@]3(C)NC(=O)CC[C@H]23)ccc1F | 14.2
CCS(=O)(=O)NC[C@]12COC[C@H]1CN(Cc1ccsc1)C2 | 7.3
Cn1cc(C(=O)N[C@@H]2CN(Cc3cccs3)[C@@H]3CCCO[C@@H]32)cn1 | 16.3
Cc1cccc(N2CC[C@@H]3[C@@H](CO[C@H]3CNC(=O)c3ccco3)C2)n1 | 13.1
Cc1ccc(CN2CC[C@H]3CO[C@H](CN(C)C)[C@H]3C2)o1 | 15.1
CC(C)N1CCN(c2ccc3ccc(C(=O)NC4CCCC4)cn23)CC1 | 30.2
O=S(=O)(NCCSc1nccn1C1CC1)c1ccccc1 | 67.7
CN(C)C(=O)NCc1cc2n(n1)CCN(C[C@H]1[C@@H]3CNC[C@@H]31)C2 | 12
Cc1ncsc1CCN(C)C(=O)c1ccc(Cn2cnnn2)cc1 | 16.8
O=C(c1ccsc1)N1C[C@H](N2CCOCC2)[C@@H]2OCCC[C@@H]21 | 13.9
N#Cc1ccccc1CN1C[C@@H]2CC[C@H](C1)N(CC1CCC1)C2=O | 19.4
Cc1occc1C(=O)N1C[C@@H]2OCCN(c3ncccn3)[C@@H]2C1 | 9.59
Cn1ccnc1CN1C[C@H]2CN(S(C)(=O)=O)CCN2C1=O | 12
COCC(=O)N1C[C@H]2CC[C@@]3(N=C(c4ccccc4)NC3=O)[C@H]2C1 | 8.15
CN(C)CCN1C[C@@H]2CN(S(=O)(=O)c3ccccc3)C[C@@H]2C1=O | 17.1
Cc1ccc(CN2CCC[C@]3(C(=O)O)CN(c4ncccn4)C[C@@H]3C2)o1 | 14.6
N#Cc1cccc(CN2C[C@H](NC(=O)C3CC3)[C@H]3OCCC[C@H]32)c1 | 10.6
CC(C)c1nnc(NCCS(C)(=O)=O)s1 | 1.24
O=C(NCC1CCOCC1)[C@@H]1CC[C@@H]2[C@@H](CCN2Cc2ccncc2)O1 | 19.3
